# Columns and labels:
# Assay in all cases: thermal shift delta Tm vs DMSO control; higher = stronger stabilization (binding)
# Conditions in all cases: 12.5 µM; protein concentration 2 µM
# [1] = tested on: LOC_OS01G01410-cb001
# How it was run: (§1)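 Purified, E. coli-expressed rice kinase domain constructs were tested by differential scanning fluorimetry in 96-well plates: 19.5 μl of 2 μM kinase in 100 mM potassium phosphate pH 7.5, 150 mM NaCl, 10% glycerol, 5 × SYPRO Orange, plus compound in DMSO. Fluorescence was read from 25°C to 95°C at 0.05°C/s. Melting temperatures came from Boltzmann fits, and the shift is the triplicate mean relative to protein with DMSO alone.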
# [2] = tested on: LOC_OS01G02750-cb003
# How it was run: as §1
# [3] = tested on: LOC_OS01G10900-cb004
# How it was run: as §1
# [4] = tested on: LOC_OS01G13800-cb001
# How it was run: as §1
# [5] = tested on: LOC_OS01G14860-cb001
# How it was run: as §1
# [6] = tested on: LOC_OS01G21960-cb002
# How it was run: as §1
# [7] = tested on: LOC_OS01G39600-cb002
# How it was run: as §1
# [8] = tested on: LOC_OS01G48390-cb002
# How it was run: as §1
# [9] = tested on: LOC_OS01G51400-cb002
# How it was run: as §1
# [10] = tested on: T1, LOC_OS01G52050-cb004
# T1 sequence (whole entry): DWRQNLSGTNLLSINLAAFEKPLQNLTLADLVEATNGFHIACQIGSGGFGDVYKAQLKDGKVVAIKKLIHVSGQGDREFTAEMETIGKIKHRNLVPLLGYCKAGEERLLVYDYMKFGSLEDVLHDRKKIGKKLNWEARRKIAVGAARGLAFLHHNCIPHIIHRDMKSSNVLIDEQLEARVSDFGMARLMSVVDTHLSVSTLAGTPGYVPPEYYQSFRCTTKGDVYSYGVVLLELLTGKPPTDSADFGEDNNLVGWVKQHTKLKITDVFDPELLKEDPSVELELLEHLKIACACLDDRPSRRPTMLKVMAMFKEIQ
# How it was run: as §1
# [11] = tested on: LOC_OS01G57100-cb003
# How it was run: as §1
# [12] = tested on: LOC_OS01G60330-cb001
# How it was run: as §1
# [13] = tested on: LOC_OS01G60700-cb002
# How it was run: as §1
# [14] = tested on: LOC_OS01G63280-cb003
# How it was run: as §1
# [15] = tested on: LOC_OS01G67340-cb003
# How it was run: as §1
# [16] = tested on: LOC_OS01G70970-cb002
# How it was run: as §1
# [17] = tested on: LOC_OS02G07810-cb001
# How it was run: as §1
# [18] = tested on: LOC_OS02G08530-cb003
# How it was run: as §1
# [19] = tested on: LOC_OS02G14120-cb001
# How it was run: as §1
# [20] = tested on: LOC_OS02G17970-cb001
# How it was run: as §1
SMILES,thermal shift delta Tm [1],thermal shift delta Tm [2],thermal shift delta Tm [3],thermal shift delta Tm [4],thermal shift delta Tm [5],thermal shift delta Tm [6],thermal shift delta Tm [7],thermal shift delta Tm [8],thermal shift delta Tm [9],thermal shift delta Tm [10],thermal shift delta Tm [11],thermal shift delta Tm [12],thermal shift delta Tm [13],thermal shift delta Tm [14],thermal shift delta Tm [15],thermal shift delta Tm [16],thermal shift delta Tm [17],thermal shift delta Tm [18],thermal shift delta Tm [19],thermal shift delta Tm [20]
COc1cc2c(cc1OC)[C@@H]1C(=O)c3ccc4c(c3O[C@@H]1CO2)C=CC(C)(C)O4 [Deguelin],0.07 °C,0.45 °C,0.52 °C,0.41 °C,0.23 °C,0.41 °C,-0.1 °C,0.4 °C,-0.11 °C,0.13 °C,1.25 °C,1.41 °C,0.73 °C,0.43 °C,0.31 °C,0.2 °C,0.57 °C,0.83 °C,0.97 °C,1.35 °C
CN(C)S(=O)(=O)c1ccc2c(c1)/C(=C/c1cc3c([nH]1)CCCC3)C(=O)N2,0 °C,6.57 °C,2.65 °C,1.7 °C,1.95 °C,3.86 °C,3.22 °C,2.42 °C,3.07 °C,13 °C,6.51 °C,10.9 °C,1.5 °C,7.86 °C,11.3 °C,5.65 °C,1.5 °C,5.64 °C,13 °C,1.69 °C
CCC(=O)Nc1cccc(Oc2nc(Nc3ccc(N4CCN(C)CC4)cc3OC)ncc2Cl)c1,0.36 °C,1.2 °C,0.23 °C,-0.06 °C,-0.01 °C,0.7 °C,-0.79 °C,0.98 °C,0.38 °C,0.14 °C,0.87 °C,1.08 °C,1.14 °C,0.16 °C,0.44 °C,0.22 °C,0.45 °C,1.46 °C,0.22 °C,0.04 °C
CC(C)(C)c1cc(NC(=O)Nc2ccc(-c3cn4c(n3)sc3cc(OCCN5CCOCC5)ccc34)cc2)no1 [Quizartinib (AC220)],-0.06 °C,0.83 °C,0.82 °C,0.79 °C,0.25 °C,1.03 °C,0.27 °C,0.74 °C,-0.16 °C,0.84 °C,0.35 °C,0.35 °C,1.08 °C,0.09 °C,0.36 °C,0.3 °C,0.96 °C,1.36 °C,0.28 °C,1.06 °C
NC(=O)c1ccc(N(C(N)=O)c2c(F)cccc2F)nc1-c1ccc(F)cc1F,0.34 °C,0.53 °C,0.19 °C,-0.47 °C,-0.12 °C,0.57 °C,-1.78 °C,0.07 °C,0.14 °C,-0.21 °C,-0.23 °C,-0.16 °C,0.91 °C,-0.21 °C,-0.08 °C,0.4 °C,0.66 °C,0.7 °C,-0.49 °C,0.09 °C
C=CC(=O)Nc1cccc(Oc2nc(Nc3ccc(N4CCN(C)CC4)cc3)nc3ccsc23)c1,2.67 °C,1.02 °C,2.04 °C,0.55 °C,0.91 °C,1.61 °C,0.15 °C,1.38 °C,0.79 °C,1.94 °C,2.41 °C,0.93 °C,3.14 °C,0.86 °C,0.85 °C,1.8 °C,1.13 °C,2.66 °C,3.63 °C,2.18 °C
CN(C)C/C=C/C(=O)Nc1cc2c(Nc3ccc(F)c(Cl)c3)ncnc2cc1O[C@H]1CCOC1 [Afatinib (BIBW2992) Dimaleate],0.1 °C,2.11 °C,5.05 °C,0.72 °C,3.86 °C,1.14 °C,1.17 °C,2.48 °C,0.14 °C,1.67 °C,0.18 °C,1.16 °C,1.57 °C,1 °C,0.71 °C,-0.12 °C,0.8 °C,1.12 °C,2.75 °C,1.68 °C
O=C(Nc1ccc(OC(F)(F)F)cc1)c1sccc1NCc1ccnc2ccccc12,1.17 °C,2.66 °C,0.51 °C,0.57 °C,0.78 °C,0.12 °C,1.45 °C,1 °C,0.94 °C,3.68 °C,0.93 °C,2.48 °C,0.05 °C,6.18 °C,0.22 °C,1.27 °C,1.03 °C,0.68 °C,0.49 °C,0.48 °C
COc1cc(N2CCC(N)CC2)ccc1Nc1ncc(Cl)c(-c2c[nH]c3ccccc23)n1,0.82 °C,0.87 °C,2.95 °C,-0.64 °C,1.41 °C,3.79 °C,-2.78 °C,0.17 °C,1.21 °C,5.27 °C,5.66 °C,7.59 °C,2.23 °C,0.87 °C,0.6 °C,6.87 °C,1.19 °C,7.02 °C,9.17 °C,1.36 °C
CCNC(=O)Nc1ccc(-c2nc(N3CCOC[C@@H]3C)c3c(n2)C(C)(C)S(=O)(=O)C3)cc1,0.67 °C,1.05 °C,0.47 °C,0.09 °C,0.6 °C,0.34 °C,-0.26 °C,-0.02 °C,0.22 °C,3.06 °C,2.26 °C,0.52 °C,-0.02 °C,0.04 °C,0.5 °C,0.57 °C,-0.58 °C,0.6 °C,1.4 °C,-0.21 °C
COc1ccc(COc2ccc(Cc3cnc(N)nc3N)cc2OC)cc1,-0.12 °C,1.12 °C,2.07 °C,0.44 °C,0.12 °C,0.25 °C,0.89 °C,-0.01 °C,0.2 °C,0.04 °C,-0.05 °C,0.76 °C,1.06 °C,0.32 °C,0.31 °C,0.08 °C,0.34 °C,-0.15 °C,1.94 °C,1.56 °C
Cc1c(Cn2c(C)nc3c(C(=O)O)cc(N4CCOCC4)cc32)cccc1C(F)(F)F,0.42 °C,2.18 °C,0.15 °C,-0.48 °C,-0.01 °C,0.56 °C,0.55 °C,5.45 °C,0.63 °C,-0.39 °C,1.01 °C,0.83 °C,0.4 °C,-0.3 °C,0.23 °C,0.27 °C,0.73 °C,0.55 °C,-0.38 °C,0.26 °C
CN1CCN(c2ccc(C(=O)Nc3n[nH]c4ccc(Cc5cc(F)cc(F)c5)cc34)c(NC3CCOCC3)c2)CC1 [Entrectinib (RXDX-101)],2.21 °C,2.9 °C,4.99 °C,-0.49 °C,0.18 °C,1.51 °C,3.51 °C,5.48 °C,0.15 °C,0.2 °C,0.09 °C,4.04 °C,0.42 °C,-0.06 °C,0.57 °C,1.01 °C,0.27 °C,3.95 °C,5.28 °C,0.09 °C
